The values below come from PubChem BioAssay.

A number with no mark means an inactive call.

The nature of this experiment: resazurin metabolic signal in A549 cells – cell-based, resazurin fluorescence, 24 h, PK04 Diversity Set, profiling panel (AID 1171). Further: test concentration not given here. As to conditions: A549 viability, higher = more signal, called active from +8 up or from −8 down.
Take `O=C(CS)NCCCCCNC(=O)[C@@H]1C[C@@H]2C(=O)NCC(=O)N2[C@@H]1c1cccc(OCCO)c1`: the z-score was -0.696.
With `O=C(CS)NCCCCCNC(=O)[C@H]1C[C@H]2C(=O)NCC(=O)N2[C@H]1c1cccc(OCCO)c1`, the z-score is 0.768.
For `CN(C)CCCCNC(=O)[C@@H]1C[C@@H]2C(=O)N[C@@H](CCCCN)C(=O)N2[C@@H]1c1ccc(O)cc1`, the z-score was 0.0719.
With `COc1ccc(CCNC(=O)[C@@]2(C)c3ccccc3C(=O)N(c3ccc(C)cn3)[C@H]2c2ccc(CO)cc2)cc1`, the z-score is 0.236.
As for `O=C(NCCN1CCOCC1)[C@@H]1c2ccccc2C(=O)N(Cc2cc(C(F)(F)F)cc(C(F)(F)F)c2)[C@H]1c1ccc(CO)cc1`, the z-score was 0.0288.
On to `O=C(NCc1ccccc1)[C@@H]1c2ccccc2C(=O)N(C2Cc3ccccc3C2)[C@H]1c1ccc(CO)cc1`, for which the z-score was 0.791.
With `COCCOC(=O)N1C(=O)[C@@]2(c3cc(C#CC4(O)CCCCCC4)ccc31)[C@H](C(=O)Nc1nc3ccccc3s1)[C@H]1C(=O)O[C@H](c3ccccc3)[C@H](c3ccccc3)N1[C@@H]2c1ccccc1OCCO`, the z-score is -0.511.
Next, `CC1CC/C=C\[C@H]2OC34C=CCN(c5ccc6ccccc6c5)C(=O)[C@H]3N(CCO)C(=O)[C@@H]4C2C(=O)O1` (stereo not given in full): -0.573; `O=C1O[C@@H](c2ccccc2)[C@@H](c2ccccc2)N2[C@@H](c3ccc(OCCO)cc3)[C@]3(C(=O)Nc4ccc(C#CCCO)cc43)[C@@H](C(=O)NC[C@H](O)c3ccccc3)[C@H]12`: -0.293.
Regarding `O=C1OCCC/C=C\[C@H]2OC34C=CCN(c5ccc6ccccc6c5)C(=O)[C@H]3N(CCCCCO)C(=O)[C@@H]4C12` (stereo not given in full), the z-score was 0.123.
Take `CC(C)CNC(=O)[C@@]1(Cc2ccccc2I)c2ccccc2C(=O)N(Cc2ccccc2C(F)(F)F)[C@H]1c1ccc(CO)cc1`: the z-score is -0.328.
The figure for `C#CCOc1ccc(C[C@@H](C(=O)OC)N(CC#C)[C@@H](/C=C/C2CC2)[C@H](O)Cc2ccccc2)cc1` is 0.313.
For the compound `CCOC(=O)[C@H]1C/C=C/C[C@H](C(=O)OCC)C(=O)O[C@H]2[C@@H](OC)O[C@H](CO)[C@@H](OC(=O)c3ccc(Br)cc3)[C@@H]2OC1=O`, the z-score was -1.92.
Next, `O=C1[C@@]23C=C(Br)[C@H](C[C@@H]2COC3)[C@]12CO2`: -0.453; `O=C1NC(=O)C2C1C=CC(C(O)c1ccc(-c3ccccc3)s1)N2Nc1ccc(Cl)cc1Cl` (stereo not given): -1.65.
For `C=C(C(=O)CC[C@H](OC(C)=O)c1ccccc1OCCO)C(C)C`, the z-score is -2.7.
The figure for `O=C1C2C=CC(C(O)COCc3ccccc3)N(Nc3ccc([N+](=O)[O-])cc3)C2C(=O)N1c1ccccc1` (stereo not given) is 0.315.
For the compound `COCC(=C=CC[C@H](O)c1cccc(OCCO)c1)CCO`, the z-score is 0.614.
Consider `NCCCCCCNC(=O)[C@H]1C[C@H]2C(=O)N[C@@H](Cc3ccccc3)C(=O)N2[C@H]1c1cccc(OCCO)c1`, for which the z-score was 1.21.
For the compound `CCCCCN1CC=CC23O[C@@H]4C=CCOC(=O)[C@@H]4[C@H]2C(=O)N(C(C)CO)[C@@H]3C1=O` (stereo not given in full), the z-score is 0.0264.
For `CC(c1ccccc1)C(O)C1C=CC2C(=O)N(C)C(=O)C2N1NC(=O)OC(C)(C)C` (stereo not given), the z-score is 0.866.
For the compound `COCCCNC(=O)[C@@H]1c2ccccc2C(=O)N(Cc2ccccc2)[C@H]1c1ccc(CO)cc1`, the z-score is 0.45.
On to `COCCOC(=O)N1C(=O)[C@@]2(c3cc(C#CCCO)ccc31)[C@H](c1ccc(OCCO)cc1)N1[C@H](c3ccccc3)[C@H](c3ccccc3)OC(=O)[C@H]1[C@@H]2C(N)=O`, for which the z-score was 0.215.
For the compound `COc1ccc(C(=O)Nc2ccc(CN3C(=O)[C@]4(O[C@H](CC(=O)N5CCC[C@H]5CO)[C@@H]([Si](C)(C)c5ccc(OC)cc5)[C@@H]4C)c4ccccc43)cc2)cc1`, the z-score is -1.98.
In the case of `C=CC[C@]1(C(N)=O)COC(c2ccc(OCCCO)cc2)=N1`, the z-score is 0.381.
On to `COC(=O)[C@@]1(Cc2ccccc2)[C@H]2c3cc(C(=O)N(C)C)n(CCc4c[nH]c5ccc(O)cc45)c3C[C@H]2CN1C(=O)c1ccccc1`, for which the z-score was 0.349.
Next, `COc1ccc(C#Cc2ccc3c(c2)[C@]2(C(=O)N3)[C@H](c3ccc(O)cc3)N3[C@H](c4ccccc4)[C@H](c4ccccc4)OC(=O)[C@H]3[C@@H]2C(=O)N2CCc3cc(OC)c(OC)cc3C2)cc1`: -0.565.
Consider `O=C1OCCC=C[C@H]2OC34C=CCN(Cn5nnc6ccccc65)C(=O)[C@H]3N(CCO)C(=O)[C@@H]4C12` (stereo not given in full), for which the z-score was 0.293.
The figure for `CC(C)Cc1ccc(CN2CC[C@@H](N)C2)cc1` is 3.36; for `C[N+](C)(C)CCCCCCNC(=O)[C@H]1C[C@H]2C(=O)N[C@@H](Cc3ccccc3)C(=O)N2[C@H]1c1cccc(OCCO)c1` it is 0.568.
`CO[C@H]1O[C@H](CO)[C@@H](OC(=O)Nc2ccc(Oc3ccccc3)cc2)[C@H](OC(=O)Nc2ccc3c(c2)OCO3)[C@@H]1OC(=O)Nc1ccc2c(c1)OCO2`: the z-score is -1.29.
As for `C=C(CCCC)/C(=C/C[C@@H](OC(C)=O)c1ccccc1OCCO)c1cc(C(=O)OC)ccc1OC`, the z-score is 0.873.
For `C=CCC(OC(C)=O)[C@@H]1[C@@H](N(Cc2cc3ccccc3o2)C(=O)Cc2ccc(OC)cc2)c2cc(OCCCO)ccc2N1C(=O)c1ccc2ccccc2c1` (stereo not given in full), the z-score was -1.34.
Regarding `O=C1C2C=CC(C(O)c3c(F)cccc3Cl)N(Nc3ccccc3F)C2C(=O)N1c1ccccc1` (stereo not given), the z-score was -0.103.
The figure for `CN(C)C(=O)[C@]1(Cc2ccccc2)N=C(c2ccc(OCCCO)cc2)O[C@@H]1c1ccccc1N=[N+]=[N-]` is -1.75.
